Measurements reported in PubChem BioAssay (NCI).
Compounds without any hit were thinned out: in the full panel of roughly 83,000, 20% have a hit.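 A percent growth of 40 corresponds to 60% growth inhibition; 0 means no net growth; -100 means all cells died. Active threshold: below 10.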 A number with no mark means an inactive call. Activity calls are given as the source filed them.

The compounds below were run on MOLT-4 leukemia (assay: NCI-60 one-dose screen, 48 h (100 = growth as untreated, 0 = no growth, -100 = all killed)). Conditions: 10 µM unless noted.

SMILES	growth
Cn1cc(-c2cc3nc(-c4cn(C)c5ncccc45)cc(N)n3n2)c2cc(Cl)ccc21	-45.7% (active)
CC12CC[C@@H]3[C@]4(C)COC(c5c(F)cccc5F)O[C@@H]4CC[C@@]3(C)[C@@H]1CC(C1=CCOC1=O)O2 (stereo partly drawn)	52.6%
Cc1nc(Nc2ncc(C(=O)Nc3c(C)cccc3Cl)s2)cc(N2CCN(CCCNC(=O)COc3ccc(C4CCC(=O)NC4=O)cc3)CC2)n1 (stereo not drawn)	48.9%
Cn1cc(NC(=O)c2cc(NC(=O)c3ccc(/C=C/c4ccccc4)cc3)cn2C)cc1C(=O)NCCCN1CCOCC1	-23.6% (active)
Cc1ccccc1[C@H]1C(C(=O)c2ccc(Cl)cc2)C2(N[C@@H]1c1ccccc1)C(=O)Nc1ccc(Br)cc12 (stereo partly drawn)	-2.55% (active)
Brc1ccc(N/N=C/c2c[nH]c3ccc(Br)cc23)nc1	-35% (active)
C=C1CCC2C3(C)COC(c4ccccc4)OC3CCC2(C)C1CC(Sc1ccccc1)C1=CCOC1=O (stereo not drawn)	-14.3% (active)
Clc1cccc(N/N=C/c2c[nH]c3ccc(Br)cc23)n1	-20.1% (active)
COc1c(F)ccc(C(=O)Nc2ccc3nc(NC(=O)C4CCCN(S(=O)(=O)c5cccc(C(F)(F)F)c5)C4)sc3c2)c1F (stereo not drawn)	44.9%
O=c1oc2ccc(Br)cc2cc1C1=CSc2nc3sc4c(c3c(=O)n2N=C1)CCCC4	93.2%
CC(=O)/C=C/c1cccc2c1C(=O)NC(C)(c1cc3cc(Br)ccc3oc1=O)N2 (stereo not drawn)	-6.34% (active)
O=c1[nH]c(=O)c2c(-c3cc4ccccc4oc3=O)ccnc2[nH]1	111%
O=C(/C=C/Nc1ccc2oc(=O)ccc2c1)c1cc2cc(Br)ccc2oc1=O	115%
CC1(c2cc3cc(Cl)ccc3oc2=O)NC(=O)c2c(/C=C/C(=O)OC3CC4CCC3(C)C4(C)C)cccc2N1 (stereo not drawn)	21.2%
COc1ccc(-c2ccnc(SCc3cc4ccccc4[nH]c3=O)n2)cc1OC	74%
CC12CC[C@@H]3[C@]4(C)COC(c5cn[nH]c5-c5cccc(Br)c5)O[C@@H]4CC[C@@]3(C)[C@@H]1CC(C1=CCOC1=O)O2 (stereo partly drawn)	4.43% (active)
O=C(c1ccc(OCCN2CCOCC2)cc1)C1[C@H](c2ccc(Cl)cc2)[C@@H](c2ccccc2)NC12C(=O)Nc1ccc(Br)cc12 (stereo partly drawn)	-33.9% (active)
COc1ccc2c(c1)c(/C=N/Nc1ccc3ccccc3n1)cn2C	-27.4% (active)
CN(C)CCOc1ccc(C(=O)C2[C@H](c3ccc(Cl)cc3)[C@@H](c3ccccc3)NC23C(=O)Nc2ccc(Br)cc23)cc1 (stereo partly drawn)	-52.3% (active)

SMILES	growth
O=c1[nH]c2ccc(Cl)cc2cc1CSc1nccc(-c2ccc(Cl)cc2)n1	85.5%
COc1cccc(/C=C/c2nc3ccccc3c(=O)n2CC(=O)Nc2ccc(Cl)cc2)c1	90.6%
CCCSc1nc(Nc2ccc(S(N)(=O)=O)cc2)c(C#N)c(-c2cc(OC)c(OC)c(OC)c2)n1	-35.8% (active)
CC(/C=C1\SC(=S)N(CCCC(=O)NC(CC(C)C)C(=O)O)C1=O)=C\c1ccccc1 (stereo not drawn)	54.9%
COc1ccc(/C=C/c2nc3ccccc3c(=O)n2CC(=O)Nc2ccc(Cl)cc2)cc1	82.2%
Cn1cc(-c2cc3nc(-c4cn(C)c5ncc(Br)cc45)cc(N)n3n2)c2cc(Cl)ccc21	-47.5% (active)
Cn1cc(-c2cc(N)n3nc(-c4cn(C)c5ncccc45)cc3n2)c2cccnc21	53.5%
Cc1ccc([C@H]2C(C(=O)c3ccc(Cl)cc3)C3(N[C@@H]2c2ccccc2)C(=O)Nc2ccc(Cl)cc23)cc1 (stereo partly drawn)	3.24% (active)
O=C(Cn1c(/C=C/c2ccccc2)nc2ccccc2c1=O)Nc1ccc(Cl)cc1	86.9%
CC12CC[C@@H]3[C@]4(C)COC(c5cn[nH]c5-c5cccc(Cl)c5)O[C@@H]4CC[C@@]3(C)[C@@H]1CC(C1=CCOC1=O)O2 (stereo partly drawn)	12.4%
CCCCSc1nc(Nc2ccc(S(N)(=O)=O)cc2)c(C#N)c(-c2cc(OC)c(OC)c(OC)c2)n1	-29.9% (active)
CCOC(=O)/C=C/c1cccc2c1C(=O)NC(C)(c1cc3cc(Cl)ccc3oc1=O)N2 (stereo not drawn)	4.75% (active)
O=C(c1ccc(OCCN2CCOCC2)cc1)C1[C@H](c2ccc(Cl)cc2)[C@@H](c2ccccc2)NC12C(=O)Nc1ccc(Cl)cc12 (stereo partly drawn)	-28.2% (active)
CC(C)c1sc(NC(=O)c2cc(NC(=O)c3cc(NC(=O)c4nccn4C)cn3C)cn2C)nc1C(=O)NCCCN(C)C	65.8%
COc1c(F)ccc(C(=O)Nc2ccc3nc(NC(=O)C4CCCN(S(=O)(=O)c5ccc(Cl)cc5)C4)sc3c2)c1F (stereo not drawn)	38.8%
O=C(N1c2ccccc2Sc2ccccc21)n1ccc2cccnc21	38.3%
Cn1cc(-c2cc(N)n3nc(-c4cn(C)c5ncc(Br)cc45)cc3n2)c2cc(Br)cnc21	-54.3% (active)
CC1=C(C#N)C2=NNCC(c3ccccc3)=NN2C(c2ccccc2)=C1	114%
C=C1CC[C@@H]2[C@]3(C)COC(c4cn[nH]c4-c4ccc(F)cc4)O[C@@H]3CC[C@@]2(C)[C@@H]1C/C=C1/C(=O)OCC1O (stereo partly drawn)	1.15% (active)
